Laboratory results as given in PubChem BioAssay AID686979 (National Center for Advancing Translational Sciences (NCATS), 2013).
Screen size: about 420,000 compounds; about 50,000 (12%) were called active. Where a call stands in place of a potency, no number is given. About 26% were inconclusive and are not listed. Calls follow the shape of the dose curve; as a rule, active = well fitted inhibition curve with a large enough effect; inconclusive = small, poorly fitted or top-dose-only effect; inactive = flat fitted curve, though single readings scatter. Many of the other results were omitted from the sample, so actives are more common in it than they were.

Experiment: qHTS for Inhibitors of human tyrosyl-DNA phosphodiesterase 1 (TDP1): qHTS in cells in presence of CPT; also: nearly all actives have a fitted effect of over 55% in size
Conditions: chicken DT40 Tdp1-/-;hTDP1 cells + 20 nM CPT, ATP luminescence, 48 h; series mostly up to 46.2 µM
Outline: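 Chicken DT40 Tdp1-/- cells complemented with human TDP1, 400 cells/well, exposed to compounds plus 20 nM camptothecin for at least 48 h at 37 C; viability read as ATP content by CellTiter-Glo luminescence.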
Potency is read from the fitted curve at half-maximal effect.

Structure (SMILES)	Potency
COc1ccc(-c2nnc(SC(C)C#N)o2)cc1 (stereo not given)	inactive
COC(=O)c1onc(-c2c(OC)cc(OC)cc2OC)c1C(=O)OC	inactive
N#Cc1ccccc1NC(=O)c1ccc2c(c1)OCO2	inactive
COc1ccccc1NC(=S)NC(=O)C(C)C	inactive
Cc1ccc(NC(=O)c2ccc(CSc3ncnc4nc[nH]c34)cc2)c(C)c1	23.1 µM (active)
CCC(C)C(N=C1NS(=O)(=O)c2ccccc21)C(=O)N1CCC(C)CC1 (stereo not given)	inactive
COc1cccc(NC(=O)C(C)Oc2ccccc2)c1 (stereo not given)	inactive
O=C(CC1C(=O)NCCN1CC(c1ccccc1)c1ccccc1)NCCc1cn[nH]c1 (stereo not given)	inactive
CCOC(=O)c1c(NC(=S)Nc2ccccc2C)sc2c1CCC2	inactive
O=C(COC(=O)c1cc(S(=O)(=O)N2CCOCC2)ccc1F)NC1CC1	inactive
COc1ccc(F)cc1C(=O)COC(=O)c1n[nH]c(=O)c2ccccc12	inactive
CCOCCn1ccc2c(OCC(=O)NCc3ccc(C)cc3)cccc2c1=O	inactive
COc1ccc(S(=O)(=O)NCC(c2ccco2)N2CCOCC2)cc1 (stereo not given)	inactive
CC1CCN(C(=O)Cn2cc(C(=O)c3ccco3)c3ccccc32)CC1	inactive
O=C(NCc1ccccc1)C1c2ccccc2OCC(=O)N1CCCN1CCOCC1 (stereo not given)	inactive
CCOC(=O)C(C)n1cnc2c(nnn2-c2ccc(F)cc2)c1=O (stereo not given)	inactive
CC1=C(C)CC2C(=O)N(c3cccc4ccccc34)C(=O)C2C1 (stereo not given)	18.4 µM (active)
Cc1nccn1CCC1CCCCN1C(=O)CCc1nnc(-c2ccsc2)o1 (stereo not given)	inactive
CCN(CC)S(=O)(=O)c1cccc(C(=O)NCC(=O)OCC(=O)NCc2ccccc2)c1	inactive
O=C(NC1CCCCC1)n1c(=O)oc2cc(S(=O)(=O)N3CCCCC3)ccc21	inactive
CC(=O)Nc1ccc(NC(=O)CSc2nnc3c4cc(Br)ccc4n(C)c3n2)cc1	inactive
O=C(Cn1c(-c2cncs2)nc2ccccc21)NC1CCCC1	inactive
CC(C)c1ccc(NC(=O)c2cc(S(=O)(=O)N3CCc4ccccc4C3)ccc2F)cc1	inactive
COc1ccc(NS(=O)(=O)c2cccc(C(=O)NCCc3ccc(S(N)(=O)=O)cc3)c2)cc1	inactive
Cc1nnc(N/N=C/c2cccs2)[nH]c1=O	inactive
CN(C)S(=O)(=O)c1cccc(C(=O)Nc2cccnc2)c1	inactive
COc1ccccc1C(=O)Nc1nc2nc(-c3ccccc3)cc(=O)n2[nH]1	inactive

Structure (SMILES)	Potency
COC1=CC(=O)OC(C)(c2ccccc2)C1 (stereo not given)	inactive
CN(C)CCCn1c(SCc2ccc(Cl)cc2)nnc1-c1ccncc1	inactive
O=S(=O)(c1cccs1)N1CCN(Cc2ccccc2)CC1	inactive
COc1ccc(C2c3ccc(O)cc3Oc3ncn(CCCO)c(=N)c32)cc1OC (stereo not given)	inactive
Cc1ccccc1Cn1nc(C)c(NC(=O)C(F)(F)F)c1C	inactive
Cc1cc(C)c(S(=O)(=O)c2cc(F)ccc2C)c(=O)[nH]1	inactive
CCOC(=O)NC(=O)CSc1nnc(SCCC(=O)O)s1	inactive
Cc1ccc(NS(=O)(=O)c2ccc(C(=O)NCCCN3CCOCC3)cc2)cc1	inactive
CSc1ccc(CNCCN2CCOCC2)cc1	inactive
Cc1cc2nc(C)n(CCCNC(=O)Nc3ccccc3)c2cc1C	inactive
Cc1cc(=O)cc(C)n1-c1ccc(Cl)c(Cl)c1	inactive
CN1C(=O)c2cccc3c(N)ccc(c23)C1=O	inactive
CC(=O)c1cc(CN2CCC(n3nccc3NC(=O)c3ccccc3Cl)CC2)cs1	inactive
O=C1CCCN1C(=O)COc1ccc([N+](=O)[O-])cc1	inactive
Cc1nn2c(=O)cc(COC(=O)CNC(=O)c3ccc(F)cc3)nc2s1	inactive
Cc1ccc2c(c1)N(C(=O)Nc1ccc(Br)cc1F)CCO2	inactive
CCCCC(CC)CNC(=O)C1CCN(S(=O)(=O)c2cccc3nsnc23)CC1 (stereo not given)	inactive
CCN(CC)CCNC(=O)c1ccc(NS(=O)(=O)c2ccc3c(c2)OCCO3)cc1	inactive
COC(=O)COc1cccc2c(=O)n(CC(=O)NCc3ccccc3)ccc12	1.84 µM (active)
N#Cc1cccc(OC(=O)c2ccc3c(=O)n4c(nc3c2)CCC4)c1	inactive
Cc1ccc(C)c(-n2c(SCC(=O)O)nc3sc4c(c3c2=O)CCCC4)c1	inactive
Cc1nc2sc3c(c2c(=O)n1NC(=O)CCl)CCCC3	inactive
COc1ccc(CCNC(=O)c2c3c(nc4ccccc24)C(=O)N(C2CCCCC2)C3)cc1OC	20.6 µM (active)
COc1cccc(NC(=O)CSc2nnc(C3CCCCC3)n2N)c1	inactive
O=C(Nc1ccccc1Br)c1cc(CN2CCCC2)on1	inactive
CCCOC(=O)c1[nH]c2c(c1C)C(=O)CC(c1cccs1)C2 (stereo not given)	0.58 µM (active)
OCCN1CCN(CCO)C1=S	inactive

Structure (SMILES)	Potency
CC(C)c1ccc(NS(=O)(=O)c2cn(C)c(=O)n(C)c2=O)cc1	inactive
CCCCOc1ccc(CN2C(=O)C(=O)c3cc(Br)cc(C)c32)cc1OC	0.82 µM (active)
CC(=O)N1c2ccc(S(=O)(=O)NCCC(=O)N(C)C3CCCCC3)cc2CC1C (stereo not given)	10.3 µM (active)
CC(C)=CCN1CCN(CCCc2ccccc2)CC1CCO (stereo not given)	inactive
CCCNC(=O)N1CCC(c2ccc3c(c2)OCO3)CC1	inactive
CN(C)c1ccc(/C=C/C=C/c2ccnc3ccccc23)cc1	1.78 µM (active)
CC1(C)CC(=O)CC2(C1)NCC(c1ccccc1Cl)c1c2[nH]c2ccccc12 (stereo not given)	18.4 µM (active)
Nn1c(SCC(=O)Nc2nccs2)nnc1-c1ccco1	inactive
Cc1ccc(S(=O)(=O)Nc2ccccc2CNc2c(C)n(C)n(-c3ccccc3)c2=O)cc1	inactive
COc1ccc(OC)c2[nH]c(=O)c(CCNC(=O)C(=O)c3c[nH]c4ccccc34)cc12	10.3 µM (active)
CCOC(=O)c1ccc(NC(=O)CCS(=O)(=O)c2ccc3c(c2)oc(=O)n3C)cc1	inactive
Cc1csc(NC(=O)c2ccc(-c3ccc(Cl)cc3Cl)o2)n1	9.2 µM (active)
CCc1cc2c(N3CCN(c4nnc(CC)s4)CC3)ncnc2s1	10.3 µM (active)
C[C@H](CO)N1C[C@H](C)[C@H](CN(C)C(=O)Nc2ccc3c(c2)OCO3)Oc2ncc(Br)cc2C1=O	inactive
COc1cccc(CN(C)CC(=O)Nc2ccccc2C(=O)Nc2ccccc2)c1	inactive
Cc1cc(C)cc(N)c1	inactive
Cc1ccc(S(=O)(=O)N2CCCC2CO)cc1 (stereo not given)	inactive
Cn1c(=O)[nH]c2c(c(C(=O)O)nn2C)c1=O	inactive
NCCCNC(=S)NCCCN(Cc1ccc(Cl)cc1)c1ccc(Br)cn1	15.8 µM (active)
CN(C)N1C(N)=C(C#N)C(c2ccc(Br)cc2)C2=C1CCCC2=O (stereo not given)	inactive
CCN(CC(=O)NCc1cccs1)C(=O)c1ccc(OC)c(S(=O)(=O)N2CCOCC2)c1	inactive
Cc1ccc(C)c2[nH]c(=O)c(CCNC(=O)CC(C)C)cc12	inactive
Cc1ccc(C)c2sc(NC(=O)c3ccc(S(=O)(=O)N4CCCC4)cc3)nc12	29.1 µM (active)
CCC(=O)c1ccc(OCC(=O)OCC(=O)N2CCc3ccccc3C2)cc1	inactive
CCCC[C@H]1COCCS(=O)(=O)N1Cc1cccc(Cl)c1	inactive
Cc1ccc2[nH]c3c(=O)n(CC(=O)NCCc4ccc(Cl)cc4)ncc3c2c1	inactive
CC(C)CCNC(=O)CCNS(=O)(=O)c1ccc(Cl)cc1	inactive

Structure (SMILES)	Potency
COc1ccc(-c2nnc(SCC(=O)c3ccco3)n2-c2ccccc2)cc1	inactive
O=C(Nc1cc2c3c(c1)CC(=O)N3CCC2)c1ccccc1F	inactive
CCc1nc2c(OCc3ccc(C(=O)OC)cc3)cccn2c1N(C)C(=O)C(C)C	20.6 µM (active)
CC(C)CC(=O)NCC(c1ccc2c(c1)OCO2)N1CCN(c2ccc(F)cc2)CC1 (stereo not given)	16.4 µM (active)
Cc1cc(=O)n(CC(=O)Nc2cccc([N+](=O)[O-])c2)c(-n2nc(C)cc2C)n1	20.6 µM (active)
O=C(CC(NC(=O)c1ccccc1)c1ccccc1)Nc1ccc(F)c(F)c1 (stereo not given)	inactive
CN1CCN(C(CNC(=O)c2ccccc2F)c2ccc3c(c2)OCO3)CC1 (stereo not given)	inactive
CCN(C(=O)CN1CCN(Cc2ccccc2)CC1)c1c(N)n(Cc2ccccc2)c(=O)[nH]c1=O	11.6 µM (active)
CCOc1ccc(NC(=O)CN(C)CC(=O)NC(C)c2ccccc2)cc1OCC (stereo not given)	inactive
CC1(C(=O)NCc2cccc3ccccc23)CCN1Cc1ccc(-c2ccccc2)o1 (stereo not given)	23.1 µM (active)
CC1(C)CC(=O)C(CC(=O)N2CCC(Cc3ccccc3)CC2)C(=O)C1	inactive
Cc1ccc(S(=O)(=O)NC2(C(F)(F)F)NC(=O)N(CCc3ccccc3)C2=O)cc1 (stereo not given)	inactive
CC1(C(=O)NCC2CCOCC2)Cc2c(-c3cccc(C(N)=O)c3)ccnc2O1 (stereo not given)	25.9 µM (active)
CC(=O)c1ccc(N2CCN(c3nc4c(S(=O)(=O)c5ccccc5)nnn4c4ccc(Cl)cc34)CC2)cc1	inactive
OCC1(CCOc2ccccc2)CCN(Cc2cn[nH]c2-c2ccccc2)CC1	inactive
CC(=O)Nc1c2c(nn1-c1cccc(C)c1)CSC2	inactive
CCOC(=O)CN1C(C(=O)c2ccccc2)=C(OC(=O)C(C)(C)C)c2ccccc2S1(=O)=O	20.6 µM (active)
Cc1cc(C)cc(NC(=O)NC2CCCCCCC2)c1	inactive
CCCc1nnc(NC(=O)CCC(=O)NC2CC2)s1	inactive
O=C1CSc2ccc(C(=O)NCc3ccccn3)cc2N1	inactive
Cc1ccc2nc(C)c3c(c2c1)N(c1ccccc1)CC3	11.6 µM (active)
COc1cc2c(cc1OC)[C@@H](Cc1cc(OC)c(OC)c(OC)c1)[N+](C)(CCCOC(=O)CC/C=C/CCC(=O)OCCC[N+]1(C)CCc3cc(OC)c(OC)cc3[C@H]1Cc1cc(OC)c(OC)c(OC)c1)CC2 (stereo not given in full)	inactive
COC(=O)c1ccccc1NC(=S)NC(=O)c1ccccc1F	inactive
Cc1ccc(C)c(-n2cc(CN3CCN(C(=O)c4ncn[nH]4)CC3)c(-c3ccccc3)n2)c1	inactive
